Reference: PubChem BioAssay (Tox21)
Results filed as inconclusive are left out. The source made the active and inactive calls. Unless noted, calls come from the whole dose curve; as a rule, active = well fitted curve in the direction sought with a large enough effect in the repeat runs; inconclusive = weak or mixed curves; inactive = no such curve, though single readings can be large; an effect the other way counts as inactive or inconclusive.

Legend:
[1] = qHTS assay to identify small molecule HDAC inhibitors (AID 1259364); note: top concentration of the series differs between compounds; nearly all actives have a fitted effect of over 45% in size
Method in brief: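 Wild-type HCT-116 cells were plated overnight, exposed to compounds for 2 h at 37 °C, then given HDAC-Glo class I/II luminogenic reagent for 30 min at room temperature before luminescence was read.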

[2] = qHTS assay to identify small molecule HDAC inhibitors - cell viability counter screen (AID 1259365); note: series mostly up to about 92 µM; nearly all actives have a fitted effect of over 50% in size
Method in brief: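 To flag cytotoxic hits, 1,500 wild-type HCT-116 cells per well, plated the day before, receive test compounds for 2hr at 37 C before CellTiter-Glo reagent and a luminescence read.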

[3] = qHTS assay to identify small molecule agonists of the sonic hedgehog signaling (Shh) pathway - cell viability counter screen (AID 1259366); note: nearly all actives have a fitted effect of over 50% in size; note: potency is the fitted concentration of half-maximal effect
Method in brief: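 Fluorescence from CellTiter-Fluor reports live cells in this counter screen. NIH/3T3-derived Gli1-Luc reporter cells receive test compounds for 24hr at 37C; reagent goes in at 23hr.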

[4] = qHTS assay to identify small molecule agonists of the sonic hedgehog signaling (Shh) pathway (AID 1259368; calls by dose curve; note: series mostly up to about 92 µM; nearly all actives have a fitted effect of over 15% in size)
Method in brief: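 NIH/3T3-derived 3T3Gli1-Luc cells carrying a stably integrated Gli1 response element–firefly luciferase reporter were plated, left 4 hr at 37 C, then given compounds in DMSO for 24 hr. Luminescence was read 30 min after adding luciferase reagent.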

[5] = qHTS assay to identify small molecule antagonists of the sonic hedgehog signaling (Shh) pathway (AID 1259369; calls by dose curve; note: nearly all actives have a fitted effect of over 45% in size)
Method in brief: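 NIH/3T3-derived 3T3Gli1-Luc cells with stably integrated Gli1-Luc reporter were preincubated 4hr at 37 C, then given compounds in DMSO plus Shh conditioned medium and incubated 24hr. Firefly luciferase luminescence read after 30min reagent at room temperature.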

[6] = biological target: Estrogen receptor beta (Homo sapiens) (UniProt Q92731); assay: qHTS assay to identify small molecule agonists of the estrogen receptor beta (ER-beta) signaling pathway (AID 1259377; active = well fitted activation curve with a large enough effect in the signal ratio in the repeat runs, not every such curve was filed as active; the % refers to the signal ratio)
Chain of Estrogen receptor beta (Homo sapiens) (Q92731 whole entry, looked up): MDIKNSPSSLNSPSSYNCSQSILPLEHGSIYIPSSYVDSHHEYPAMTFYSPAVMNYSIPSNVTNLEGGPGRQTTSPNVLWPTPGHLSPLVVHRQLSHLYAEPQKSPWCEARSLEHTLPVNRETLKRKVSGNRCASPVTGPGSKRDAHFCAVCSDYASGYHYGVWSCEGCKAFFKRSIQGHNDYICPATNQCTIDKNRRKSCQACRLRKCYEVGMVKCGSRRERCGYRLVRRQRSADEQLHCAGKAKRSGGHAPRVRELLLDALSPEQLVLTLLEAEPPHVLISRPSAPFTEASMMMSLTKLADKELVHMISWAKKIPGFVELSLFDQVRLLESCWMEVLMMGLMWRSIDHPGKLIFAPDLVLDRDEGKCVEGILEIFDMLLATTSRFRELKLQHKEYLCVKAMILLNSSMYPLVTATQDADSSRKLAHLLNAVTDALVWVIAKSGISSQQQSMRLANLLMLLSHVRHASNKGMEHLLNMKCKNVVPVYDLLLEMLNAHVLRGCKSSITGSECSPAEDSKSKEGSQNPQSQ
Method in brief: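 Screening used GripTite ER-beta-UAS-bla cells held in 2% charcoal-stripped FBS medium. After overnight (16 hr) compound incubation at 37C, beta-lactamase activity was detected with a FRET substrate by fluorescence.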

[7] = qHTS assay to identify small molecule agonists of the androgen receptor (AR) signaling pathway in the presence of an antagonist - cell viability counter screen (AID 1259379); note: series mostly up to about 92 µM; nearly all actives have a fitted effect of over 25% in size
Method in brief: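 MDA-kb2 human breast carcinoma cells (stable MMTV-luciferase, AR/GR responsive) were seeded 3,000 cells/well, pre-incubated 5 hr at 37C without CO2, then given 3.0uM nilutamide and compounds at 15 concentrations for 16 hr. Viability was read by CellTiter-Fluor fluorescence.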

[8] = biological target: Androgen receptor (Homo sapiens) (UniProt P10275); assay: qHTS assay to identify small molecule agonists of the androgen receptor (AR) signaling pathway in the presence of an antagonist (AID 1259381; calls by dose curve; note: nearly all actives have a fitted effect of over 15% in size)
Chain of Androgen receptor (Homo sapiens) (P10275 whole entry, looked up): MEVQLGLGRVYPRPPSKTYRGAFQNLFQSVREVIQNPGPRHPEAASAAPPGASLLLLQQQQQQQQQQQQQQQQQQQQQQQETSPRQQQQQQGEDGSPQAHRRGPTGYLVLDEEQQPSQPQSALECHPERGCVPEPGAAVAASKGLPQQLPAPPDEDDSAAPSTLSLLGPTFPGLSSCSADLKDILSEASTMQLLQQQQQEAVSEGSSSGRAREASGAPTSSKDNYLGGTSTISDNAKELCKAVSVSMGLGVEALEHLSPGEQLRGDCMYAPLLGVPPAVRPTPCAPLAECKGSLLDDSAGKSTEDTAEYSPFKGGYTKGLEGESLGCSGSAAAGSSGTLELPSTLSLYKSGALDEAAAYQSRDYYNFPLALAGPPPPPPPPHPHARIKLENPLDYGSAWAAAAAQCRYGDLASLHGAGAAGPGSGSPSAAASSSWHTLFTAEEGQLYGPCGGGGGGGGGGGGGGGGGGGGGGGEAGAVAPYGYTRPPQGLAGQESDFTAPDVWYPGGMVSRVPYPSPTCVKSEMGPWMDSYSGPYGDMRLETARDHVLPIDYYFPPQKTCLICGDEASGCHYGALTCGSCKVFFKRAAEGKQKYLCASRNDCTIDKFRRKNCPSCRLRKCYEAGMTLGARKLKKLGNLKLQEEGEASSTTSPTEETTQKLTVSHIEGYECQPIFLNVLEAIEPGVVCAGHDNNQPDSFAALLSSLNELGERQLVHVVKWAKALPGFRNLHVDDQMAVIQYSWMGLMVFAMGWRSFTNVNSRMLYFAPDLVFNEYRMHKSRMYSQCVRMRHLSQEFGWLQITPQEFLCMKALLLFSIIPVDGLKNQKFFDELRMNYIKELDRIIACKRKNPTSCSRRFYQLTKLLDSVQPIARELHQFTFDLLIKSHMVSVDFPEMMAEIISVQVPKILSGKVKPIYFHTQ
Method in brief: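 MDA-kb2 human breast carcinoma cells carrying an MMTV-luciferase reporter (AR- and GR-responsive) were treated with compounds at 15 concentrations plus 3.0uM final nilutamide for 16hr at 37C without CO2; luminescence was read after ONE-Glo addition.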

[9] = qHTS assay to identify small molecule antagonists of the estrogen receptor beta (ER-beta) signaling pathway - cell viability counter screen (AID 1259382); note: series mostly up to about 92 µM; nearly all actives have a fitted effect of over 55% in size
Method in brief: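 ER-beta-UAS-bla HEK293T cells (2,000/well, 2% charcoal-stripped FBS) were pre-incubated 6 hr at 37C, then given compound plus 1nM final 17-beta-estradiol for 16 hr. Viability was read in the same wells by CellTiter-Glo luminescence after 30 min at room temperature.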

[10] = qHTS assay to identify small molecule agonists or antagonists of the thyroid stimulating hormone receptor (TSHR) signaling pathway - wild type cell line counter screen (AID 1259384; calls by dose curve)
Method in brief: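 Wild-type Hek293 cells, 800/well, 18 h at 37C, then compound with Ro20-1724 for 30 min RT. cAMP by HTRF (cAMP-d2/anti-cAMP cryptate), 1 h RT, fluorescence read. 15 concentrations, triplicates.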

[11] = biological target: Thyrotropin receptor (Homo sapiens) (UniProt P16473); assay: qHTS assay to identify small molecule antagonists of the thyroid stimulating hormone receptor (TSHR) signaling pathway (AID 1259385; calls by dose curve; note: nearly all actives have a fitted effect of over 20% in size)
Chain of Thyrotropin receptor (Homo sapiens) (P16473 whole entry, looked up): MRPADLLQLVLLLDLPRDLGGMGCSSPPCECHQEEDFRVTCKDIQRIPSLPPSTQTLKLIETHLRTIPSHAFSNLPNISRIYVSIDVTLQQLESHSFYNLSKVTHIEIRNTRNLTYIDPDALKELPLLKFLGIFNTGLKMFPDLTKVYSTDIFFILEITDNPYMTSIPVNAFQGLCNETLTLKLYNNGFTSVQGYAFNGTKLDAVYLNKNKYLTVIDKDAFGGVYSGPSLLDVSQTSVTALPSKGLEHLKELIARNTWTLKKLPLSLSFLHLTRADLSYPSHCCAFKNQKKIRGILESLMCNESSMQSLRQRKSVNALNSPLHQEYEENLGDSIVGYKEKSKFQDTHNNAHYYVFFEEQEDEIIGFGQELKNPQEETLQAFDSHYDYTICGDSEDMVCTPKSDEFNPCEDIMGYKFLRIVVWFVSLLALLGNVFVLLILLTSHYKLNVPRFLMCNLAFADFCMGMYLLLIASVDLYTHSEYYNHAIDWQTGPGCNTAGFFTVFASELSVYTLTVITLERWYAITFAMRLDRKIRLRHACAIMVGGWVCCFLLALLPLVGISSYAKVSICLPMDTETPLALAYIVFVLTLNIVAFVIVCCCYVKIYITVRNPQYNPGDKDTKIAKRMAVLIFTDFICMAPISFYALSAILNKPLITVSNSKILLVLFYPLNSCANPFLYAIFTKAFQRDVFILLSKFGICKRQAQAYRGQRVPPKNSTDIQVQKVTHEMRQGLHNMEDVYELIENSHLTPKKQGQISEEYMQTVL
Method in brief: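 TSHR-HEK293 cells (800/well) plated 18 h, then compounds with Ro20-1724 and TSH at 1.5 ng/mL final, 30 min at room temperature. cAMP quantified by HTRF (cAMP-d2/anti-cAMP-cryptate, 1 h); 15 concentrations in triplicate.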

[12] = qHTS assay to identify small molecule agonists of the estrogen receptor alpha (ER-alpha) signaling pathway in the presence of an antagonist - cell viability counter screen (AID 1259386);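 note: series mostly up to about 92 µM; cells exposed to compounds for 22 h at 37 °C before the viability read; nearly all actives have a fitted effect of over 30% in size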
Method in brief: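 VM7Luc4E2 cells (endogenous full-length ER-alpha, 4×ERE-luciferase) were held 5 days in phenol red-free medium with 10% charcoal-stripped FBS, plated, then given 10.0nM ICI-182,780 and compounds at 15 concentrations for 22hr at 37C; viability read by CellTiter-Fluor fluorescence.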

[13] = qHTS assay to identify small molecule antagonists of the sonic hedgehog signaling (Shh) pathway - cell viability counter screen (AID 1259367); note: nearly all actives have a fitted effect of over 55% in size
Method in brief: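 Seed 3T3 Gli1-Luc cells at 2,000 per well; incubate 4 hr; add compound in DMSO, then conditioned medium; incubate at 37C with 5% CO2; add CellTiter-Fluor after 23 hr; read fluorescence 1 hr later.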

[14] = qHTS assay to identify small molecule agonists of the estrogen receptor beta (ER-beta) signaling pathway - cell viability counter screen (AID 1259380); note: nearly all actives have a fitted effect of over 30% in size; note: potency is the fitted concentration of half-maximal effect
Method in brief: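 ER-beta-UAS-bla HEK293T cells in medium with 2% charcoal-stripped FBS were preincubated 6 hr at 37C, dosed with compound in DMSO for 16 hr, then after the bla read, CellTiter-Glo was added for 30 min at room temperature; luminescence recorded.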

[15] = biological target: Progesterone receptor (Homo sapiens) (UniProt P06401); assay: qHTS assay to identify small molecule agonists of the progesterone receptor (PR) signaling pathway (AID 1346784; calls by dose curve; note: nearly all actives have a fitted effect of over 30% in size)
Chain of Progesterone receptor (Homo sapiens) (P06401 whole entry, looked up): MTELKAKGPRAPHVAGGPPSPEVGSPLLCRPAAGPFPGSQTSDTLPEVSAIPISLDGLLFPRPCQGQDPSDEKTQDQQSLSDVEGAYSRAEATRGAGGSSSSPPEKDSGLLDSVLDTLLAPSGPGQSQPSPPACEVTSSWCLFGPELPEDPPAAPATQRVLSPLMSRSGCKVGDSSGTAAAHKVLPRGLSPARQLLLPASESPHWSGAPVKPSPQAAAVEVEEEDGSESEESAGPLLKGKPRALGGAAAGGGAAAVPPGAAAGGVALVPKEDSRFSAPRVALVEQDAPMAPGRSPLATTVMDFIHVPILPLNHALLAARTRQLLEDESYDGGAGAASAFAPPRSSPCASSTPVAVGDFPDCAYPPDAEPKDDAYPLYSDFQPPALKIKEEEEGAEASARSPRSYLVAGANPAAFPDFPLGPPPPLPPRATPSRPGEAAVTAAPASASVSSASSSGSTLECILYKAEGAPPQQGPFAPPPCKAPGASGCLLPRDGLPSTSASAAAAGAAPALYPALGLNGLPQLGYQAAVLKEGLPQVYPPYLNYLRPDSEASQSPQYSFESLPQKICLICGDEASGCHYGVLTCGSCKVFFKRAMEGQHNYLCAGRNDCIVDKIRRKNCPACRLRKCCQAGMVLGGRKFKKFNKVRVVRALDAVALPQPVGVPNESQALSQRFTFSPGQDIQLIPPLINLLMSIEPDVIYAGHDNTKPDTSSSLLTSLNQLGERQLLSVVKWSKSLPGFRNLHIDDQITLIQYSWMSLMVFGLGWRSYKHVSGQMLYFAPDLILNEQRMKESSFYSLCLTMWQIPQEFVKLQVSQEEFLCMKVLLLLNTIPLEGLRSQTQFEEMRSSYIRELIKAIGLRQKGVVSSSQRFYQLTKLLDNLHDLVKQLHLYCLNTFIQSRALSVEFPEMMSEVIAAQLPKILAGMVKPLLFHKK
Method in brief: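 Seed PR-UAS-bla HEK 293T cells (2% charcoal-stripped FBS), incubate 6 hr at 37C; add compounds in DMSO, 16 hr at 37C; add LiveBLAzer B/G substrate, 2 hr RT; read fluorescence intensity.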

[16] = biological target: Progesterone receptor (Homo sapiens) (UniProt P06401); assay: qHTS assay to identify small molecule antagonists of the progesterone receptor (PR) signaling pathway (AID 1346795; active = well fitted inhibition curve with a large enough effect in the signal ratio in the repeat runs, not every such curve was filed as active; the % refers to the signal ratio; note: potency is the fitted concentration of half-maximal effect)
Method in brief: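 Screening used a GripTite HEK293T line with PR-responsive UAS-beta-lactamase. Cells were challenged with compound in the presence of 1 nM R5020 final for 16 hr at 37C; B/G FRET substrate, 2 hr room temperature, fluorescence.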

[17] = biological target: Estrogen receptor (Homo sapiens) (UniProt P03372); assay: qHTS assay to identify small molecule agonists of the estrogen receptor alpha (ER-alpha) signaling pathway in the presence of an antagonist (AID 1259383; calls by dose curve; note: top concentration of the series differs between compounds; nearly all actives have a fitted effect of over 15% in size)
Chain of Estrogen receptor (Homo sapiens) (P03372 whole entry, looked up): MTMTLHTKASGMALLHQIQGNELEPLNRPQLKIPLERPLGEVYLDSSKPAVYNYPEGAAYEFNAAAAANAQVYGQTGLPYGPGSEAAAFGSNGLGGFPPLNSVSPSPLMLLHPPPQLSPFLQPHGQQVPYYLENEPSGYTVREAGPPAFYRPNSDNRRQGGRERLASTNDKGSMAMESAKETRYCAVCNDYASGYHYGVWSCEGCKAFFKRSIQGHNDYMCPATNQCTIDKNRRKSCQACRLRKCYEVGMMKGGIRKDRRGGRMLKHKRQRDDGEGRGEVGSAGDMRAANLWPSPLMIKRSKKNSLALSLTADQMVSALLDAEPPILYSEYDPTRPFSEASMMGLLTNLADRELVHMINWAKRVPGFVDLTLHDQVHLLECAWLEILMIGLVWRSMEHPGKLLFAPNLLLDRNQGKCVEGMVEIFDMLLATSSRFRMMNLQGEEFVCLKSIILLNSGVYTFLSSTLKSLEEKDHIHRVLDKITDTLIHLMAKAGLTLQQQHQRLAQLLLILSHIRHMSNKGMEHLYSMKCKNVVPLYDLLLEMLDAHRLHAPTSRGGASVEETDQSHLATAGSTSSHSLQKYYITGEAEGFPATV
Method in brief: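 VM7Luc4E2 cells (endogenous full-length ER-alpha, 4×ERE-luciferase) were precultured 5 days in phenol red-free medium with 10% charcoal-stripped FBS, given 10.0nM ICI-182,780 (final), then treated with compounds at 15 concentrations for 22hr at 37C; luminescence read with ONE-Glo.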

[18] = biological target: Estrogen receptor beta (Homo sapiens) (UniProt Q92731); assay: qHTS assay to identify small molecule antagonists of the estrogen receptor beta (ER-beta) signaling pathway (AID 1259378; active = well fitted inhibition curve with a large enough effect in the signal ratio in the repeat runs, not every such curve was filed as active; the % refers to the signal ratio)
Method in brief: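 ER-beta-UAS-bla HEK293T cells in 2% charcoal-stripped FBS medium treated with compound plus 1nM final 17-beta-estradiol for 16 hr at 37C. Beta-lactamase reporter read by FRET substrate fluorescence after 2 hours at room temperature.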

Measured: Potency

CCCCCCCC/C=C\CCCCCCCC(N)=O
not listed: [13] | [14] | [15] | [16] | [17] | [18]
inactive: all other assays above

COC(=O)CSc1cc(N=c2sc(=O)n3n2CCCC3)c(F)cc1Cl
not listed: [15] | [16] | [17] | [18]
inactive: all other assays above

CCCCCCCCCCCCCCCC(=O)OC/C=C(C)/C=C/C=C(C)/C=C/C1=C(C)CCCC1(C)C
not listed: [5] | [6] | [8] | [10] | [17] | [18]
inactive: all other assays above

Nc1nc(CC(=O)O)cs1
inactive: [1] | [2] | [3] | [13] | [5] | [6] | [7] | [10] | [11] | [12]

Oc1ccc(Cc2ccccc2)cc1
inactive: [1] | [2] | [7] | [9] | [10] | [11] | [12]
active: [16] 22.5 µM

CC(C)(C)c1cc(CO)cc(C(C)(C)C)c1O
not listed: [5] | [8] | [13] | [14] | [16] | [18]
inactive: all other assays above

O=C(O)/C=C/c1cnc[nH]1
not listed: [8] | [13] | [17]
inactive: all other assays above

CCCCCC/C=C/C=O
not listed: [6] | [8] | [10] | [11] | [17] | [18]
inactive: all other assays above

O=CNc1ccccc1
not listed: [1] | [8] | [10] | [11] | [17]
inactive: all other assays above

CCCCC(CC)(CO)CO
not listed: [4] | [6] | [8] | [14] | [17] | [18]
inactive: all other assays above

CN1CCN(C2=Nc3cc(Cl)ccc3Nc3ccccc32)CC1
active: [3] 13.3 µM | [14] 29.8 µM | [16] 23.7 µM
not listed: [1] | [5] | [8] | [9] | [13] | [18]
inactive: all other assays above
